# A number with no mark means an inactive call. Records with an inconclusive call do not appear. Entries that show only a call come without a potency. Activity calls are given as the source filed them. Unless noted, calls follow the shape of the dose curve; as a rule, active = well fitted curve in the direction sought with a large enough effect in the repeat runs; inconclusive = weak or mixed curves; inactive = no such curve, though single readings can be large; an effect the other way counts as inactive or inconclusive.
# Assays:
# [1] = molecular target: Estrogen receptor (Homo sapiens) (UniProt P03372); test: qHTS assay to identify small molecule antagonists of the estrogen receptor alpha (ER-alpha) signaling pathway using the BG1 cell line in the presence of 0.1 nM 17-beta-estradiol (AID 1259244); also: nearly all actives have a fitted effect of over 50% in size; also: potency is read from the fitted curve at half-maximal effect
# In short: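 VM7Luc4E2 cells (endogenous full-length ER-alpha, stable 4xERE-luciferase) were grown 5 days in phenol red-free medium with charcoal-stripped FBS, then exposed 22 h at 37C to compounds plus 0.1 nM (final) 17beta-estradiol; ONE-Glo luminescence read-out.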
# [2] = qHTS assay to identify small molecule phospholipidosis (PLD) inducers (AID 1259344; active = well fitted curve in the direction sought with a large enough effect; an effect the other way counts as inactive or inconclusive)
# In short: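 HepG2 cells on collagen I, attached 4 h at 37 C, were co-treated with compound and LipidTOX Red dye for 24 h at 37 C, then fixed with paraformaldehyde plus Hoechst 33342 and imaged by high-content microscopy for phospholipid accumulation.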
# [3] = qHTS assay to identify small molecule HDAC inhibitors (AID 1259364); also: top concentration of the series differs between compounds; nearly all actives have a fitted effect of over 45% in size
# In short: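 Wild-type HCT-116 cells were plated overnight, exposed to compounds for 2 h at 37 °C, then given HDAC-Glo class I/II luminogenic reagent for 30 min at room temperature before luminescence was read.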
# [4] = qHTS assay to identify small molecule HDAC inhibitors - cell viability counter screen (AID 1259365); also: series mostly up to about 92 µM; nearly all actives have a fitted effect of over 50% in size
# In short: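 To flag cytotoxic hits, 1,500 wild-type HCT-116 cells per well, plated the day before, receive test compounds for 2hr at 37 C before CellTiter-Glo reagent and a luminescence read.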
# [5] = qHTS assay to identify small molecule agonists of the sonic hedgehog signaling (Shh) pathway - cell viability counter screen (AID 1259366); also: nearly all actives have a fitted effect of over 50% in size; also: potency is read from the fitted curve at half-maximal effect
# In short: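 Fluorescence from CellTiter-Fluor reports live cells in this counter screen. NIH/3T3-derived Gli1-Luc reporter cells receive test compounds for 24hr at 37C; reagent goes in at 23hr.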
# [6] = qHTS assay to identify small molecule agonists of the sonic hedgehog signaling (Shh) pathway (AID 1259368; calls by dose curve; also: series mostly up to about 92 µM; nearly all actives have a fitted effect of over 15% in size)
# In short: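 NIH/3T3-derived 3T3Gli1-Luc cells carrying a stably integrated Gli1 response element–firefly luciferase reporter were plated, left 4 hr at 37 C, then given compounds in DMSO for 24 hr. Luminescence was read 30 min after adding luciferase reagent.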
# [7] = qHTS assay to identify small molecule antagonists of the sonic hedgehog signaling (Shh) pathway (AID 1259369; calls by dose curve; also: nearly all actives have a fitted effect of over 45% in size; also: potency is read from the fitted curve at half-maximal effect)
# In short: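 NIH/3T3-derived 3T3Gli1-Luc cells with stably integrated Gli1-Luc reporter were preincubated 4hr at 37 C, then given compounds in DMSO plus Shh conditioned medium and incubated 24hr. Firefly luciferase luminescence read after 30min reagent at room temperature.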
# [8] = qHTS assay to identify small molecule antagonists of the estrogen receptor beta (ER-beta) signaling pathway - cell viability counter screen (AID 1259382); also: nearly all actives have a fitted effect of over 55% in size; also: potency is read from the fitted curve at half-maximal effect
# In short: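 ER-beta-UAS-bla HEK293T cells (2,000/well, 2% charcoal-stripped FBS) were pre-incubated 6 hr at 37C, then given compound plus 1nM final 17-beta-estradiol for 16 hr. Viability was read in the same wells by CellTiter-Glo luminescence after 30 min at room temperature.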
# [9] = molecular target: Androgen receptor (Homo sapiens) (UniProt P10275); test: qHTS assay to identify small molecule antagonists of the androgen receptor (AR) signaling pathway using the MDA cell line in the presence of 0.5 nM R1881 (AID 1259243); also: potency is read from the fitted curve at half-maximal effect; nearly all actives have a fitted effect of over 50% in size
# In short: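 MDA-kb2 human breast carcinoma cells carrying an MMTV-luciferase reporter (AR- and GR-responsive) were plated, rested 5 hr at 37C, dosed with compounds, then stimulated with 0.5 nM R1881 (final) for 16 hr; luminescence was read after ONE-Glo.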
# [10] = qHTS assay to identify small molecule agonists of the androgen receptor (AR) signaling pathway in the presence of an antagonist - cell viability counter screen (AID 1259379); also: potency is read from the fitted curve at half-maximal effect; nearly all actives have a fitted effect of over 25% in size
# In short: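 MDA-kb2 human breast carcinoma cells (stable MMTV-luciferase, AR/GR responsive) were seeded 3,000 cells/well, pre-incubated 5 hr at 37C without CO2, then given 3.0uM nilutamide and compounds at 15 concentrations for 16 hr. Viability was read by CellTiter-Fluor fluorescence.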
# [11] = qHTS assay to identify small molecule agonists of the estrogen receptor beta (ER-beta) signaling pathway - cell viability counter screen (AID 1259380); also: nearly all actives have a fitted effect of over 30% in size; also: potency is read from the fitted curve at half-maximal effect
# In short: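 ER-beta-UAS-bla HEK293T cells in medium with 2% charcoal-stripped FBS were preincubated 6 hr at 37C, dosed with compound in DMSO for 16 hr, then after the bla read, CellTiter-Glo was added for 30 min at room temperature; luminescence recorded.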
# [12] = molecular target: Androgen receptor (Homo sapiens) (UniProt P10275); test: qHTS assay to identify small molecule agonists of the androgen receptor (AR) signaling pathway in the presence of an antagonist (AID 1259381; calls by dose curve; also: nearly all actives have a fitted effect of over 15% in size)
# In short: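 MDA-kb2 human breast carcinoma cells carrying an MMTV-luciferase reporter (AR- and GR-responsive) were treated with compounds at 15 concentrations plus 3.0uM final nilutamide for 16hr at 37C without CO2; luminescence was read after ONE-Glo addition.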
# [13] = molecular target: Thyrotropin receptor (Homo sapiens) (UniProt P16473); test: qHTS assay to identify small molecule antagonists of the thyroid stimulating hormone receptor (TSHR) signaling pathway (AID 1259385; calls by dose curve; also: nearly all actives have a fitted effect of over 20% in size)
# In short: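 TSHR-HEK293 cells were plated and held 18 h at 37C/5% CO2, then given compound plus Ro20-1724 and stimulated with TSH at 1.5 ng/mL final. After 30 min at room temperature, cAMP was detected with cAMP-d2/anti-cAMP-cryptate (1 h) by fluorescence.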
# [14] = molecular target: Estrogen receptor (Homo sapiens) (UniProt P03372); test: qHTS assay to identify small molecule agonists of the estrogen receptor alpha (ER-alpha) signaling pathway in the presence of an antagonist (AID 1259383; calls by dose curve; also: top concentration of the series differs between compounds; nearly all actives have a fitted effect of over 15% in size)
# In short: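 VM7Luc4E2 cells (endogenous full-length ER-alpha, 4×ERE-luciferase) were precultured 5 days in phenol red-free medium with 10% charcoal-stripped FBS, given 10.0nM ICI-182,780 (final), then treated with compounds at 15 concentrations for 22hr at 37C; luminescence read with ONE-Glo.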
# [15] = qHTS assay to identify small molecule antagonists of the androgen receptor (AR) signaling pathway using the MDA cell line in the presence of 0.5 nM R1881 - cell viability counter screen (AID 1259242); also: nearly all actives have a fitted effect of over 45% in size
# In short: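 MDA-kb2 cells (human breast carcinoma, stably carrying MMTV-luciferase reporter) were exposed to compounds with 0.5 nM R1881 (final) for 16 hr at 37C, 0% CO2; viability then read as live-cell protease fluorescence (CellTiter-Fluor, 30 min) in the same wells.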
# [16] = qHTS assay to identify small molecule agonists or antagonists of the thyroid stimulating hormone receptor (TSHR) signaling pathway - wild type cell line counter screen (AID 1259384; calls by dose curve)
# In short: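 Wild-type HEK293 cells were plated 18 h at 37 C/5% CO2, pin-dosed with compound plus Ro20-1724 medium, held 30 min at room temperature, then given cAMP-d2 and anti-cAMP-cryptate; fluorescence was read after 1 h. Fifteen concentrations, triplicate.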
# [17] = qHTS assay to identify small molecule antagonists of the estrogen receptor alpha (ER-alpha) signaling pathway using the BG1 cell line in the presence of 0.1 nM 17-beta-estradiol - cell viability counter screen (AID 1259241); also: potency is read from the fitted curve at half-maximal effect; nearly all actives have a fitted effect of over 40% in size
# In short: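 CellTiter-Fluor read (30 min, 37C) on ER-alpha/ERE-luc VM7Luc4E2 cells; 22 hr compound treatment; agonist 0.1 nM E2 final; same-well multiplex.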
# [18] = qHTS assay to identify small molecule antagonists of the sonic hedgehog signaling (Shh) pathway - cell viability counter screen (AID 1259367); also: potency is read from the fitted curve at half-maximal effect; nearly all actives have a fitted effect of over 55% in size
# In short: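 NIH/3T3-derived Gli1-Luc reporter cells (2,000 per well) rested 4 hr at 37 C, then received DMSO compounds plus conditioned medium. After 23 hr of treatment, CellTiter-Fluor was added for 1 hr at 37C and fluorescence read.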
# Androgen receptor (Homo sapiens), sequence (P10275 whole entry, looked up): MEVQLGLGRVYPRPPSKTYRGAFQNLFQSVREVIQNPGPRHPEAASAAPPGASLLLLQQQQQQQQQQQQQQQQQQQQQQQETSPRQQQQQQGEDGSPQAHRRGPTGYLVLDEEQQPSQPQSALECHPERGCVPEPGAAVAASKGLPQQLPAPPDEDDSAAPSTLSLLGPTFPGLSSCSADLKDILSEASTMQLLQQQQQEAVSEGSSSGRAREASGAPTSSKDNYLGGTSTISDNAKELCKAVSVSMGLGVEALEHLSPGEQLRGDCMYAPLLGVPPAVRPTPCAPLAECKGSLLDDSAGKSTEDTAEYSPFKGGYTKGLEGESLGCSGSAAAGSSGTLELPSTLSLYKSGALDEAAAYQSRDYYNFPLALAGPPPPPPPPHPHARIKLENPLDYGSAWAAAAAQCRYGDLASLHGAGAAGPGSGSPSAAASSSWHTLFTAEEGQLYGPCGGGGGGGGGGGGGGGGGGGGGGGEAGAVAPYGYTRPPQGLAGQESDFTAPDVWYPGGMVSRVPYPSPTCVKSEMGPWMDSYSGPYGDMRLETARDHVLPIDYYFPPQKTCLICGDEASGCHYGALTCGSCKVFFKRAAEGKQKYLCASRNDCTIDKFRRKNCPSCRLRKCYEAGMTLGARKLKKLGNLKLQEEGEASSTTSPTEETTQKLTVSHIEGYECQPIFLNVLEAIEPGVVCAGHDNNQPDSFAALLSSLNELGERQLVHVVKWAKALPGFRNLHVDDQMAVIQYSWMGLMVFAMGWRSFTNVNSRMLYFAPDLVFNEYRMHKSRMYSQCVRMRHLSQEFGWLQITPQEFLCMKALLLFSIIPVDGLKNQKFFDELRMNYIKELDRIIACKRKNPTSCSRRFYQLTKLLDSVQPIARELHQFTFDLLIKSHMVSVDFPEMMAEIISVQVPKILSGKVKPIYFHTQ
# Estrogen receptor (Homo sapiens), sequence (P03372 whole entry, looked up): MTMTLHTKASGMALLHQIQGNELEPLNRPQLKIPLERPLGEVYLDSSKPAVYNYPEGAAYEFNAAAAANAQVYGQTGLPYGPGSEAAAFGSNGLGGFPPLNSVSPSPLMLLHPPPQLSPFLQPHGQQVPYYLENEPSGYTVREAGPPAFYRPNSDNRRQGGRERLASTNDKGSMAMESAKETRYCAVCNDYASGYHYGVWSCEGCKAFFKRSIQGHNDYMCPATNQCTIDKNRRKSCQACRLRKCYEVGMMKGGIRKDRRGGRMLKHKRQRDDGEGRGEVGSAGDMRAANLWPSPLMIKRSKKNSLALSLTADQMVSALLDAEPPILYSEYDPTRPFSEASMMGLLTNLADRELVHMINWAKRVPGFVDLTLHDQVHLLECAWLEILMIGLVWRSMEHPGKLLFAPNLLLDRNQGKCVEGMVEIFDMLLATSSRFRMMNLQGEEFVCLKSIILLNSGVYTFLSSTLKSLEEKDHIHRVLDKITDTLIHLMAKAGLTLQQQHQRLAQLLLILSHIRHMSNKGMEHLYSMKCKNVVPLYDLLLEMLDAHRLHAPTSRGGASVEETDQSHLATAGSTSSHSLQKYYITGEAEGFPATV
# Thyrotropin receptor (Homo sapiens), sequence (P16473 whole entry, looked up): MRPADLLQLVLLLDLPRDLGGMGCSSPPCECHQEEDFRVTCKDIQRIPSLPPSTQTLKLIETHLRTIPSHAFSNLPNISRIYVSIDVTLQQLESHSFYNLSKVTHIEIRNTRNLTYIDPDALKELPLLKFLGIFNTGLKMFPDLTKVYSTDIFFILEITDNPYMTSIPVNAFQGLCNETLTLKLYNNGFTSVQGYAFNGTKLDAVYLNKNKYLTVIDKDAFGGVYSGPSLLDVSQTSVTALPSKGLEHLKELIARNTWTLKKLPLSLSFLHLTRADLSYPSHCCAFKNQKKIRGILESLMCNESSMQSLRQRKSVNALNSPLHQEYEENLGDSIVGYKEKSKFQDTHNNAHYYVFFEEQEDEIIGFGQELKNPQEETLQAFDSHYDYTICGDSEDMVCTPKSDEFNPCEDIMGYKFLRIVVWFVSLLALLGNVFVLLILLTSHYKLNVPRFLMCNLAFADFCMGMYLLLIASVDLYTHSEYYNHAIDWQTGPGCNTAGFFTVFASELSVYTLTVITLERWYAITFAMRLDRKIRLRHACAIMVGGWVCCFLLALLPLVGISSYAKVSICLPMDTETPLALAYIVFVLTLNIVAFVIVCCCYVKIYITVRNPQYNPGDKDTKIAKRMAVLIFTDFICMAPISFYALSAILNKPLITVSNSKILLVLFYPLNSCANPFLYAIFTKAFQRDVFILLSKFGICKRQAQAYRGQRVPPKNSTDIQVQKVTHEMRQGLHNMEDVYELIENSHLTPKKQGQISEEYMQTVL
SMILES,Potency [1],Potency [2],Potency [3],Potency [4],Potency [5],Potency [6],Potency [7],Potency [8],Potency [9],Potency [10],Potency [11],Potency [12],Potency [13],Potency [14],Potency [15],outcome [16],Potency [17],Potency [18]
CCC1=C[C@@H]2CN(C1)Cc1c([nH]c3ccccc13)[C@@](C(=O)OC)(c1cc3c(cc1OC)N(C)[C@H]1[C@@](O)(C(=O)OC)[C@H](OC(C)=O)[C@]4(CC)C=CCN5CC[C@]31[C@@H]54)C2,21.1 µM (active),inactive,inactive,inactive,11.9 µM (active),inactive,0.0042 µM (active),inactive,,,,,,,,,,
CS(=O)(=O)CCNCc1ccc(-c2ccc3ncnc(Nc4ccc(OCc5cccc(F)c5)c(Cl)c4)c3c2)o1,29.8 µM (active),inactive,inactive,inactive,inactive,inactive,,13.3 µM (active),13.3 µM (active),15 µM (active),13.3 µM (active),inactive,inactive,,,,,
CCOc1ccc2nc3cc(N)ccc3c(N)c2c1,inactive,inactive,inactive,inactive,,inactive,,,,,,,,inactive,,,,
CCCC(=O)OC[C@@H](OC(=O)CCC)[C@@H](OC(=O)CCC)[C@H](Cn1c2nc(=O)[nH]c(=O)c-2nc2cc(C)c(C)cc21)OC(=O)CCC,26.6 µM (active),inactive,inactive,inactive,,inactive,2.37 µM (active),inactive,16.8 µM (active),,16.8 µM (active),inactive,inactive,,inactive,inactive,,
O=[N+]([O-])c1cc([N+](=O)[O-])c2ccc(S(=O)(=O)O)cc2c1O,,,,,13.6 µM (active),,,inactive,,21.6 µM (active),inactive,,,,,,27.1 µM (active),8.58 µM (active)
CCN(CCC#N)c1ccc(N=Nc2c(Cl)cc([N+](=O)[O-])cc2Cl)cc1,inactive,,inactive,inactive,inactive,inactive,inactive,,,17.2 µM (active),,,inactive,,,,,
CCc1cc(Cc2cc(CC)cc(C(C)(C)C)c2O)c(O)c(C(C)(C)C)c1,,,inactive,inactive,61.1 µM (active),inactive,27.3 µM (active),24.3 µM (active),30.6 µM (active),,19.3 µM (active),inactive,inactive,,,inactive,,
CC(C)n1nc(-c2cc3cc(O)ccc3[nH]2)c2c(N)ncnc21,0.376 µM (active),inactive,inactive,inactive,0.841 µM (active),inactive,1.5 µM (active),,,,0.211 µM (active),,inactive,inactive,inactive,inactive,,

# Reference: PubChem BioAssay (Tox21)
